For assay [1], the target named is ALK tyrosine kinase receptor (Homo sapiens) (UniProt Q9UM73). To be noted: at 10 µM.
Assay [2] addresses T1, Activin receptor type-1B (Homo sapiens) (UniProt P36896).
T1 sequence (whole entry): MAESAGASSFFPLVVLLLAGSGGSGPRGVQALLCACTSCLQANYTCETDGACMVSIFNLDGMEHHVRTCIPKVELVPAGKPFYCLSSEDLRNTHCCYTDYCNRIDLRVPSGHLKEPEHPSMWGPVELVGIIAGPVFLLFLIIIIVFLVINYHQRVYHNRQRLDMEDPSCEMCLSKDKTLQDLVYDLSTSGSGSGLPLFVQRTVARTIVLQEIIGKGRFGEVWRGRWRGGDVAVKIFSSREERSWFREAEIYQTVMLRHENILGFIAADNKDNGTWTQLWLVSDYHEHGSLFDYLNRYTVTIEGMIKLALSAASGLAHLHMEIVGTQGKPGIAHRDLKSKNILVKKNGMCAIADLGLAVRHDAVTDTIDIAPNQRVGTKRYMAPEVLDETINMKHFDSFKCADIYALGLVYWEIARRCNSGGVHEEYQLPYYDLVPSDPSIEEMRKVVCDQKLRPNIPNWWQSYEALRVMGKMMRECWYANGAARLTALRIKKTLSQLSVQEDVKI
To be noted: at 10 µM.

Assay [3] has as its target T2, AMP-activated protein kinase (AMPK) alpha-1/beta-1/gamma-1 (Homo sapiens) (UniProt P54619+Q9Y478+Q13131). To be noted: at 1 µM.
The target of assay [4] is T2, AMP-activated protein kinase (AMPK) alpha-1/beta-1/gamma-1 (Homo sapiens). The settings on record: at 10 µM.
Assay [5] deals with T3, AMP-activated protein kinase, AMPK (Homo sapiens) (UniProt P54646+O43741+P54619+Q9UGJ0+Q9Y478+Q13131+Q9UGI9). To be noted: at 1 µM.
Assay [6] addresses T3, AMP-activated protein kinase, AMPK (Homo sapiens). The settings on record: at 10 µM.
In assay [7] the target is T4, NUAK family SNF1-like kinase 1 (Homo sapiens) (UniProt O60285).
T4 sequence (whole entry): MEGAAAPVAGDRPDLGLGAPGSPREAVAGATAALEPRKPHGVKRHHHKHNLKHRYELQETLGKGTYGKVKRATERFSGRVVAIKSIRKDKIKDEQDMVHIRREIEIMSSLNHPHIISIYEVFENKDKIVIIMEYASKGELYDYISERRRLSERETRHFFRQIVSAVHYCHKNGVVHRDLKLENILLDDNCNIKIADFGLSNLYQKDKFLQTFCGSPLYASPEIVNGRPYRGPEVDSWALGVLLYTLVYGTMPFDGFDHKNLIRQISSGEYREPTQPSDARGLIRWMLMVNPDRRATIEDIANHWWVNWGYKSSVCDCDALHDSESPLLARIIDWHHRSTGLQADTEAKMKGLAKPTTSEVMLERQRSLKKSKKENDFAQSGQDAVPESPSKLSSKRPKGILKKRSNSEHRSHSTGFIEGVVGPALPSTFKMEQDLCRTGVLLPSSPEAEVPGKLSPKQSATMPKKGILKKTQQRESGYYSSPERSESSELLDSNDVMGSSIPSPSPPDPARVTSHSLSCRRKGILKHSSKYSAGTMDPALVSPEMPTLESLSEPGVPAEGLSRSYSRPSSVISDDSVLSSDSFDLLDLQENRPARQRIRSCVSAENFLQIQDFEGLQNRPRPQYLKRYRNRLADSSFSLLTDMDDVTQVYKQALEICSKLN
To be noted: at 10 µM.

Assay [8] addresses T5, Mitogen-activated protein kinase kinase kinase 5 (Homo sapiens) (UniProt Q99683).
T5 sequence (whole entry): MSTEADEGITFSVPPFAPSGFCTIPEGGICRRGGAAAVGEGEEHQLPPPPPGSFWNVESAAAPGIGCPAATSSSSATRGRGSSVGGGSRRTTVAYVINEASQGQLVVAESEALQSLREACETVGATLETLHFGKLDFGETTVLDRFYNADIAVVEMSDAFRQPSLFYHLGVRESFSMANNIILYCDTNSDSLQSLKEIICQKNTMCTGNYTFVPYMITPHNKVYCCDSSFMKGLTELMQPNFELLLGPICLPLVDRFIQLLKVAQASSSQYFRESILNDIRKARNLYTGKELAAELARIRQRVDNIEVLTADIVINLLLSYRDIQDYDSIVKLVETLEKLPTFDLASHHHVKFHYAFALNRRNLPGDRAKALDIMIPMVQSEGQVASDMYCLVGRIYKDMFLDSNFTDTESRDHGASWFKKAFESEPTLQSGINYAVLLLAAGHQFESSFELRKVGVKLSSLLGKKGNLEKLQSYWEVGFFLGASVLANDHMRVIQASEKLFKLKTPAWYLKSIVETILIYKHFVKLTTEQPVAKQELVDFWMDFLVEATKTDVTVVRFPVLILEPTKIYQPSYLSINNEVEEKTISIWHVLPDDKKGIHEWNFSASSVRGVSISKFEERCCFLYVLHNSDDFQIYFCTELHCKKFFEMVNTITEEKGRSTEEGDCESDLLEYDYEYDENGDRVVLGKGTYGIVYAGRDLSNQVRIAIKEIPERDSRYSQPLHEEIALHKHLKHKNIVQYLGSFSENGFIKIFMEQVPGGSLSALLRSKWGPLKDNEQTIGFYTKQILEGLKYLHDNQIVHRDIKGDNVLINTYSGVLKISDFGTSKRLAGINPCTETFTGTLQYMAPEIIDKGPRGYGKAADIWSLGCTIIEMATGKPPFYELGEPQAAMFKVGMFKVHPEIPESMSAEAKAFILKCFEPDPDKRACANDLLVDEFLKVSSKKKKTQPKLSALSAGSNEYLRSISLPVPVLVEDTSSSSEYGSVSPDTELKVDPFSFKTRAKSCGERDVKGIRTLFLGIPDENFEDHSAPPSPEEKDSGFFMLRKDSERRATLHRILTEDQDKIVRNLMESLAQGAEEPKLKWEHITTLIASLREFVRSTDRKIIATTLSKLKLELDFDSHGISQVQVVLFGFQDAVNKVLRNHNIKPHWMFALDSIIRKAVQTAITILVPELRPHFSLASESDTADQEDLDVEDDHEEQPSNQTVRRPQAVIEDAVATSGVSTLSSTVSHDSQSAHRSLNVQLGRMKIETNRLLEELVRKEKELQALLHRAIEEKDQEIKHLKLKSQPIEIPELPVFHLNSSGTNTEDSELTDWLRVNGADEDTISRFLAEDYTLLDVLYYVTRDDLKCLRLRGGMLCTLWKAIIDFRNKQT
To be noted: at 1 µM.

The target in assay [9] is Platelet-derived growth factor receptor alpha (Homo sapiens) (UniProt P16234). The settings on record: at 1 µM.
Assay [10] shares this target. To be noted: at 10 µM.
Assay [11] deals with Platelet-derived growth factor receptor beta (Homo sapiens) (UniProt P09619). The settings on record: at 1 µM.
Sequence of Platelet-derived growth factor receptor beta (Homo sapiens) (P09619 whole entry): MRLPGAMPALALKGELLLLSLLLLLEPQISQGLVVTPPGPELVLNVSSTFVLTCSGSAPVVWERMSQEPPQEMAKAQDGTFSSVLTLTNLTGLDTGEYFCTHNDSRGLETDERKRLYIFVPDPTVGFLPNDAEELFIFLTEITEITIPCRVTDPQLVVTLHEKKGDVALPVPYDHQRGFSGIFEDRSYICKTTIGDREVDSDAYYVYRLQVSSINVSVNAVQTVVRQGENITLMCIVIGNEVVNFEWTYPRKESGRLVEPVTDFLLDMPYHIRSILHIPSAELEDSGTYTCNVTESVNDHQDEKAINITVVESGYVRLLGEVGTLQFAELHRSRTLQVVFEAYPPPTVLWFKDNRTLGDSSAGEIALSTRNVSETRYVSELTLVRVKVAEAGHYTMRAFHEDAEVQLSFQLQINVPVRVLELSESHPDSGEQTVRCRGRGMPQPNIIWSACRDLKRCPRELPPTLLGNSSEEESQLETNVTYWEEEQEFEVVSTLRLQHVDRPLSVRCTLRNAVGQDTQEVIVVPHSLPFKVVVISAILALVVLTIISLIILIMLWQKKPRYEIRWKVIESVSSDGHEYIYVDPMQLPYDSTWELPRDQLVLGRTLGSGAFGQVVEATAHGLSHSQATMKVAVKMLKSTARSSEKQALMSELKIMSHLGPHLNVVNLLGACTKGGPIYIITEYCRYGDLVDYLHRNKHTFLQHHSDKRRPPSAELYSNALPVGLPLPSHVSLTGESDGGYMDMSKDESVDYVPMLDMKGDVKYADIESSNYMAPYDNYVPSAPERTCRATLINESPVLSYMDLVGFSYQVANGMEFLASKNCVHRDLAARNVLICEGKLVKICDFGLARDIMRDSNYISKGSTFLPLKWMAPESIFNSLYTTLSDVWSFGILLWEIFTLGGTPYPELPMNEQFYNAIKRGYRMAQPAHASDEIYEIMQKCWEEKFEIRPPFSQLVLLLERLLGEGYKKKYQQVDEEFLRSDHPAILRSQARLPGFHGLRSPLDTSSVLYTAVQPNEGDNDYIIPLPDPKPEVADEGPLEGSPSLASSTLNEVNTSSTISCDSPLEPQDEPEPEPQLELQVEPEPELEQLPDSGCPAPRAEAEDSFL
Assay [12] shares this target. The settings on record: at 10 µM.
Assay [13] concerns the target T6, 3-phosphoinositide-dependent protein kinase 1 (Homo sapiens) (UniProt O15530).
T6 sequence (whole entry): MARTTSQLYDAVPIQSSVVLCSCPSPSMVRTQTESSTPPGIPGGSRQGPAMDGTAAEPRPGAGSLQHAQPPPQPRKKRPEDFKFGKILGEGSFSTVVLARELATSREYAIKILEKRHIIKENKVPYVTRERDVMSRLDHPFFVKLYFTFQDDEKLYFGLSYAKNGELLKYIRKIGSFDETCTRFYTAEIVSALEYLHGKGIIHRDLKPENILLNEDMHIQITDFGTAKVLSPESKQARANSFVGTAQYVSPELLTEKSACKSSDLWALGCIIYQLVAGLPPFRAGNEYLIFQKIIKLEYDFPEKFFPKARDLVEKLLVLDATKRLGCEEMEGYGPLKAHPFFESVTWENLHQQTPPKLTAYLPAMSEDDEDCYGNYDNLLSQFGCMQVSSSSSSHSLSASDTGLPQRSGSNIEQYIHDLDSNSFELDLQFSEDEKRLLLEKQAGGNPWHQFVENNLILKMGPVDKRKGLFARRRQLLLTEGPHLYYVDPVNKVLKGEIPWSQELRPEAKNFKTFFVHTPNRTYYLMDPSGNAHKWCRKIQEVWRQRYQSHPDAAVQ
The settings on record: at 1 µM.

Assay [14] concerns the target T6, 3-phosphoinositide-dependent protein kinase 1 (Homo sapiens). The settings on record: at 10 µM.
The target of assay [15] is cAMP-dependent protein kinase catalytic subunit alpha (Homo sapiens) (UniProt P17612). The settings on record: at 1 µM.
Assay [16] shares this target. The settings on record: at 10 µM.
The target of assay [17] is T1, Activin receptor type-1B (Homo sapiens). The settings on record: at 1 µM.
The target of assay [18] is T4, NUAK family SNF1-like kinase 1 (Homo sapiens). To be noted: at 1 µM.
The target of assay [19] is RAC-gamma serine/threonine-protein kinase (Homo sapiens) (UniProt Q9Y243). The settings on record: at 1 µM.
Sequence of RAC-gamma serine/threonine-protein kinase (Homo sapiens) (Q9Y243 whole entry): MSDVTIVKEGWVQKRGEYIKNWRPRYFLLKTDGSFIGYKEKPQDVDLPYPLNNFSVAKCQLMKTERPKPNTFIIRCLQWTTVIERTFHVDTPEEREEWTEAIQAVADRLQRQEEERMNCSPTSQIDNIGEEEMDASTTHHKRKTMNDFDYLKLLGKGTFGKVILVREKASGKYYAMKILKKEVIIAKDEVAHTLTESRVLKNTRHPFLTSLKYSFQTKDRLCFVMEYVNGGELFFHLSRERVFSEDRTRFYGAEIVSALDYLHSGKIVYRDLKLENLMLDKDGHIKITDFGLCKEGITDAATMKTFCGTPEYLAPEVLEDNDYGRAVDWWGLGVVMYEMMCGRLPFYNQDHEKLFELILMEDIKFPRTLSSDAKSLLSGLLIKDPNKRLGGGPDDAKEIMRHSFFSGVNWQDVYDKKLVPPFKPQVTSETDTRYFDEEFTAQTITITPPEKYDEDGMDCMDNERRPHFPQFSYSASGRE
Assay [20] shares this target. The settings on record: at 10 µM.

T2 sequence (P54619 whole entry): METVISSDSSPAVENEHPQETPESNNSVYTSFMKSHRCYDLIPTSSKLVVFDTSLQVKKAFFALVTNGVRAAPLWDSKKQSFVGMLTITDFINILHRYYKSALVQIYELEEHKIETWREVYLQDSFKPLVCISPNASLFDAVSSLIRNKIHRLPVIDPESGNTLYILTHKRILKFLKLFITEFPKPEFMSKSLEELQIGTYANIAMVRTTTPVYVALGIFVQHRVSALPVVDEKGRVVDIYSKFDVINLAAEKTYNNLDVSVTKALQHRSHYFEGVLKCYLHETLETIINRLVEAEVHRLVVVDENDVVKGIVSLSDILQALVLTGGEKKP
T2 sequence (Q13131 whole entry partner): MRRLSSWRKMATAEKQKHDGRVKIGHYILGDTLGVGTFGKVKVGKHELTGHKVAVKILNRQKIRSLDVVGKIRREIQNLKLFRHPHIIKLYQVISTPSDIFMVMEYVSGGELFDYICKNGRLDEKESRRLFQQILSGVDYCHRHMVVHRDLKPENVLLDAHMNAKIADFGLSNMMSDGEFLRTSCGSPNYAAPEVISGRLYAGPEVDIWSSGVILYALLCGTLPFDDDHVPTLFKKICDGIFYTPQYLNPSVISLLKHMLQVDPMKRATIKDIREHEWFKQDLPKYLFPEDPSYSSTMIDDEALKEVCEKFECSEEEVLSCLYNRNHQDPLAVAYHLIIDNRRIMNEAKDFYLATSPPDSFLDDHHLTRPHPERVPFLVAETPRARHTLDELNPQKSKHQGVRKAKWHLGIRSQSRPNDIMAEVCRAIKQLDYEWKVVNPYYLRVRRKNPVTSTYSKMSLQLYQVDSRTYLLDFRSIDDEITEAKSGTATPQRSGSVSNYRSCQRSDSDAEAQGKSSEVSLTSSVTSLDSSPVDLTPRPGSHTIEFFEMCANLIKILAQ
T2 sequence (Q9Y478 2-270 partner limits assumed): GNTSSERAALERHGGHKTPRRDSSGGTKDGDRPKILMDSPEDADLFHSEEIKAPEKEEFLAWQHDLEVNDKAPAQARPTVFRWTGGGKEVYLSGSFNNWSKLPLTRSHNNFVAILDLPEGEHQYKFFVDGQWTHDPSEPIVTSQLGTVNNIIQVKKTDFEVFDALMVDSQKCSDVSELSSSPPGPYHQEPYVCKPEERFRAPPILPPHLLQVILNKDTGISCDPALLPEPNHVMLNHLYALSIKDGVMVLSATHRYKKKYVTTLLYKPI
Sequence of ALK tyrosine kinase receptor (Homo sapiens) (Q9UM73 19-1620 limits assumed): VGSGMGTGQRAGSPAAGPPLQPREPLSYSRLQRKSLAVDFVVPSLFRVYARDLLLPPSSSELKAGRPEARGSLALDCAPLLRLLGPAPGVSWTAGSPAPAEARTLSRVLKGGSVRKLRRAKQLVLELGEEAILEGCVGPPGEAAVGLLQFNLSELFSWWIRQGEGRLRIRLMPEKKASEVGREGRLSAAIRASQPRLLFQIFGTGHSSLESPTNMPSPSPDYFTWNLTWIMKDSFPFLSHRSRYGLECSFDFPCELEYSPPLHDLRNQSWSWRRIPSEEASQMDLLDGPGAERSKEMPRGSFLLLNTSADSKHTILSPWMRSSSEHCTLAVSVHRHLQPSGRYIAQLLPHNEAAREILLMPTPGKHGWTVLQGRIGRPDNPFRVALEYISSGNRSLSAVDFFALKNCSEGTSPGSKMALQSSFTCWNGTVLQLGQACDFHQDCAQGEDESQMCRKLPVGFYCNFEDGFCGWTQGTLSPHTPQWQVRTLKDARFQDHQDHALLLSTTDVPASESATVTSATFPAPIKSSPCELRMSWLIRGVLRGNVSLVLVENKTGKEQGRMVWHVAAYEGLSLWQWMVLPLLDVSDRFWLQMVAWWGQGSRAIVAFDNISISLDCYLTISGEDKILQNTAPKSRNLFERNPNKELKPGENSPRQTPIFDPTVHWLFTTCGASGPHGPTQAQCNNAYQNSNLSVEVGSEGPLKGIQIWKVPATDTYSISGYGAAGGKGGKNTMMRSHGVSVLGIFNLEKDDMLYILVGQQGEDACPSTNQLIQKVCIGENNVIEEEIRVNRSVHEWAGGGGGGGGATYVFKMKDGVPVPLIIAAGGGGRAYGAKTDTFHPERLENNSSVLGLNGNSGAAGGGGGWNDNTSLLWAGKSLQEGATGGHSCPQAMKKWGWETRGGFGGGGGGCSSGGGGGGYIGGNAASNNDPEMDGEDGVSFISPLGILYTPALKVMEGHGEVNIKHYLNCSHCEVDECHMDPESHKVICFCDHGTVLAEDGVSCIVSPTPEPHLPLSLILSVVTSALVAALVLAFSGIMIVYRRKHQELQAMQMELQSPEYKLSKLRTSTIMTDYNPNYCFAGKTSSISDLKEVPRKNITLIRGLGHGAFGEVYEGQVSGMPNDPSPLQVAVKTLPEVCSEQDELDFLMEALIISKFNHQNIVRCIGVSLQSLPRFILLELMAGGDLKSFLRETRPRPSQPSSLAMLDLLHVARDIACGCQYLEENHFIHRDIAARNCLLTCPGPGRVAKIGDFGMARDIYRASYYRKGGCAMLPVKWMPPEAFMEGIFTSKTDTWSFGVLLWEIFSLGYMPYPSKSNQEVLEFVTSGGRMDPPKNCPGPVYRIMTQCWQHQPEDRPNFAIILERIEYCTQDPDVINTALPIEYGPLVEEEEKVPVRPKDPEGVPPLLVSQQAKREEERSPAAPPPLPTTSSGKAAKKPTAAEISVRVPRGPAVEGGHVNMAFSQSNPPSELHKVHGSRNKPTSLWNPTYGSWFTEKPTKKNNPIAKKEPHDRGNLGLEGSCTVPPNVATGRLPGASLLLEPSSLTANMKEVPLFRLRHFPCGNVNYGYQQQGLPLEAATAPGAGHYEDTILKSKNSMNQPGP

As to `N#Cc1cnc2cnc(NCc3cccnc3)cc2c1Nc1ccc(F)c(Cl)c1`, the residual activity in assay [1] is 75%; in assay [2], 92%; in [3], -2%; in assay [4] it was -1%; in assay [5], -5%; in [6] it was -1%. Further, the residual activity in assay [7] is -1%; in assay [8], 85%; in assay [9], 97%; in assay [10] it was 54%; in assay [11], 119%; in assay [12], 88%. Moreover, the residual activity in assay [13] amounted to 45%; in assay [14], 41%; in assay [15], 5%; in [16], 1%.

As to `COc1cc2ncnc(N3CCN(C(=O)Nc4ccc(Oc5ccccc5)cc4)CC3)c2cc1OC`, the residual activity in assay [1] turned out to be 49%; in assay [17], 104%; in assay [2] it was 97%; in assay [3], 79%; in assay [4] it was 97%; in [5], 99%. For the same compound, the residual activity in assay [6] worked out at 101%; in [18], 107%; in assay [7] it was 82%; in [8] it was 79%; in assay [9], 26%; in [10], 6%. The residual activity in assay [13] is 106%; in assay [14], 116%; in assay [15], 102%; in assay [19] it was 94%; in [20] it was 112%.

Regarding `c1ccc(-c2n[nH]cc2-c2ccnc3ccccc23)nc1`, the residual activity in assay [1] is 105%; in assay [17] it was -3%; in [2], -4%; in [3] it was 86%; in assay [4] it was 76%; in assay [5], 101%. Moreover, the residual activity in assay [6] came out at 81%; in assay [18], 99%; in assay [7], 90%; in [8], 98%; in assay [11], 96%; in assay [12] it was 109%. Besides, the residual activity worked out at 104% in assay [13]; 104% in [14]; 93% in assay [16]; 96% in assay [19]; 96% in [20].

Consider `N#CC(C#N)=C(N)/C(C#N)=C/c1ccc(O)cc1`, for which the residual activity in assay [3] was found to be 92%; in assay [4], 79%; in assay [5], 100%; in assay [7], 96%; in assay [8] it was 81%; in [9], 119%. Also, the values for the residual activity in assay [11], in assay [15] and in [16] were 99%, 82% and 63%, respectively.

For `COc1cccc(-c2cc(=O)c3ccccc3o2)c1N`, the residual activity in assay [1] was determined as 83%; in assay [17], 111%; in [2], 108%; in assay [3], 101%; in [4], 96%; in assay [5], 98%. The residual activity in [6] came out at 94%; in assay [18], 109%; in assay [7], 93%; in assay [8], 119%; in [9], 107%; in [10], 110%. In addition, the residual activity stood at 114% in assay [11]; 108% in [12]; 114% in [13]; 99% in assay [14]; 96% in assay [15]; 95% in assay [16]. For the same compound, the residual activity in assay [19] came out at 100%; in assay [20], 95%.

Regarding `N#CCCc1ccc2c(c1)-c1[nH]c3ccc([N+](=O)[O-])cc3c1CC(=O)N2`, the residual activity in assay [1] stood at 45%; in assay [17], 67%; in assay [2], 23%; in assay [3], 57%; in assay [4], 29%; in assay [5], 27%. Besides, the residual activity stood at 17% in [6]; 10% in [18]; 8% in assay [7]; 17% in [13]; 6% in [14].

As for `COc1cc2ncc(-c3ccccc3)nc2cc1OC`, the residual activity in assay [3] is 86%; in [4], 82%; in [6], 75%; in assay [7] it was 77%; in assay [8], 83%; in assay [9], 84%. In addition, the residual activity was found to be 27% in [10]; 97% in [11]; 73% in assay [12]; 99% in [15]; 74% in assay [16].

Regarding `Oc1n[nH]c2nnc(-c3c(-c4ccccc4)nn4ccccc34)cc12`, the residual activity in assay [1] came out at 89%; in [2] it was 115%; in assay [3], 86%; in [4] it was 82%; in [5], 97%; in assay [6], 90%. Moreover, the residual activity in assay [18] turned out to be 100%; in assay [7] it was 45%; in assay [8] it was 111%; in [9], 103%; in assay [10] it was 110%; in [11], 103%. For the same compound, the residual activity was 110% in assay [12]; 85% in [13]; 70% in assay [14]; 86% in assay [15]; 101% in [16]; 96% in [19]. Further, the residual activity in [20] worked out at 84%.

For `CCOc1cc2ncnc(Nc3cccc(Br)c3)c2cc1OCC`, the residual activity in [1] was determined as 39%; in assay [17] it was 125%; in assay [2] it was 91%; in assay [3], 84%; in [4] it was 57%; in [5], 79%. In addition, the residual activity came out at 57% in assay [6]; 87% in assay [18]; 57% in assay [7]; 115% in assay [8]; 90% in [10]; 89% in assay [11]. Also, the residual activity was 91% in [12]; 104% in [13]; 86% in [14]; 73% in assay [15]; 86% in [16]; 100% in [19]. Further, the residual activity in assay [20] amounted to 100%.

Values taken from ChEMBL document CHEMBL2218924, “A broad activity screen in support of a chemogenomic map for kinase signalling research and drug discovery” (Biochem J, 2013).
